Holding throughout (set-up): scale not given: direction of the effect not stated beside the values
In assay [1] the target is Protein translocase subunit SecA (Escherichia coli (strain K12)) (UniProt P10408). Nature of the assay: Assay to Identify E. coli SecA ATPase Inhibitors. The format is functional. The note with it: 30 µM.
Assay [2] addresses T1, Ubiquitin-activating enzyme e1, putative (Leishmania donovani (strain BPK282A1)) (UniProt E9BSI1).
T1 sequence (whole entry): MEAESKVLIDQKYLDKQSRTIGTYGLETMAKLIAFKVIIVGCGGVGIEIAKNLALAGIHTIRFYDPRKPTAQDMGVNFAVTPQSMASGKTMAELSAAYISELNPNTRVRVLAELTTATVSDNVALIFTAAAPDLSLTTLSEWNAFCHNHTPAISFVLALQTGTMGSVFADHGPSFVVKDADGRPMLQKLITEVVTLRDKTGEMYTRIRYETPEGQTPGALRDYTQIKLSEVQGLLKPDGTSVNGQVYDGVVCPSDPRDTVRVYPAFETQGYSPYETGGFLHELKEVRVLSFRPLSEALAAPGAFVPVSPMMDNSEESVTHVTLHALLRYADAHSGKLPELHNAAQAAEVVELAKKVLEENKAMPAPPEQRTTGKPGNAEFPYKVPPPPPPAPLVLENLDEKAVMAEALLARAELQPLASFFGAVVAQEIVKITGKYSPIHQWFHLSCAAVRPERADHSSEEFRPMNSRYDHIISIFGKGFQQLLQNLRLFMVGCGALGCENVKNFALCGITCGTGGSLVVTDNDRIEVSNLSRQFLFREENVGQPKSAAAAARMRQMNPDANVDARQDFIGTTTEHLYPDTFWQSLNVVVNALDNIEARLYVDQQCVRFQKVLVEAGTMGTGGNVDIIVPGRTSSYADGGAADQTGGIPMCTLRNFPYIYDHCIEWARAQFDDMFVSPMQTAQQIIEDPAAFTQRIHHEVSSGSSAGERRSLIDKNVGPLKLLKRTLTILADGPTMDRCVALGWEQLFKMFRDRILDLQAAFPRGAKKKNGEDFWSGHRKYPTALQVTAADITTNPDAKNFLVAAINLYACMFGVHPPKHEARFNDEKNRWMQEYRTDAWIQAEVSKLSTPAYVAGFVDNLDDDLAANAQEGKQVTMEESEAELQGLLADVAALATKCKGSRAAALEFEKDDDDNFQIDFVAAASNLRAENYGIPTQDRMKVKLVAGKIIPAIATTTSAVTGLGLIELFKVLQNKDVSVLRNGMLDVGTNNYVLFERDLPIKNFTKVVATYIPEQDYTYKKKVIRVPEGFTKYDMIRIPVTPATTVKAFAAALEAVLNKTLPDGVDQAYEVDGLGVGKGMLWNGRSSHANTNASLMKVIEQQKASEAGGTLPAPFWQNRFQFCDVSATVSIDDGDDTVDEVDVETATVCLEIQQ
Put plainly: Leishmania donovani Ubiquitin Activating Enzyme (LdE1). The format is functional. The note with it: 30 µM.

Assay [3] deals with AMP-activated protein kinase, AMPK (Homo sapiens) (UniProt P54646+O43741+P54619+Q9UGJ0+Q9Y478+Q13131+Q9UGI9). Put plainly: AMP-dependent Kinase enzyme assay. An in vitro enzyme assay that detects ADP turnover that is directly proportional to AMPK activity. This uses naive AMPK that is activated during the assay with MK-8722. It counts as functional. The following applies: 30 µM.

Assay [4] concerns the target Sialic acid-binding Ig-like lectin 9 (Homo sapiens) (UniProt Q9Y336). Put plainly: Hs-Siglec9 ALPHAscreen SOP 20170721. The note with it: 10 µM. (In general: In Alpha technology, singlet oxygen from a donor bead excites a nearby acceptor bead.)
In a further assay the test system is Trypanosoma cruzi. Nature of the assay: Trypanosoma cruzi phosphomannomutase and mannose-1-phosphate guanylyltransferase assay. The following applies: 10 µM. The format is functional.
Assay [5] deals with T2, Arginase-2, mitochondrial (Homo sapiens) (UniProt P78540).
T2 sequence (whole entry): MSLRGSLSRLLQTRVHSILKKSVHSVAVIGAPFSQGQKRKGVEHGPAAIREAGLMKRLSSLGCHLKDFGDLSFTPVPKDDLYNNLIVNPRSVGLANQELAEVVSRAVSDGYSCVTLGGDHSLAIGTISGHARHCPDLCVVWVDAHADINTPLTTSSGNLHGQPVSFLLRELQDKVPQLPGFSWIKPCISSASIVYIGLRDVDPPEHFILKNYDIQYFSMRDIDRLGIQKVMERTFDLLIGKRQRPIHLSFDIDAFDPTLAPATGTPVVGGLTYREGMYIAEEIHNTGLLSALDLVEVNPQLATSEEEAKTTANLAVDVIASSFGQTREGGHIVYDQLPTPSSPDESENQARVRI
Put plainly: in vitro enzyme assay to detect the production of urea directly proportional to the activity of Arginase II. Also: in the data most compounds retested in dose-response had high values. It counts as functional. The following applies: 33.3 µM.

In assay [6] the target is T3, Proteasome subunit beta (Trypanosoma cruzi) (UniProt O96673).
T3 sequence (whole entry): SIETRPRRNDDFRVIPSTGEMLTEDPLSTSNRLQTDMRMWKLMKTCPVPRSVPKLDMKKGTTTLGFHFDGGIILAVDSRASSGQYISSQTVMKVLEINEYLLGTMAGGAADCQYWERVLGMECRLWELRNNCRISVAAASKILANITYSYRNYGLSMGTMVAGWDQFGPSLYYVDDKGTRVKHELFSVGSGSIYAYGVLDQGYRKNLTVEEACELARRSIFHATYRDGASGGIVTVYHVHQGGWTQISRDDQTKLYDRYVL
Put plainly: Trypanosoma cruzi proteasome chymotrypsin-like activity (TcProtChymo) assay. Also: in the data most compounds retested in dose-response had high values. The note with it: 9.37 µM. It counts as functional.

The species entered for another assay is Homo sapiens. Put plainly: To identify inhibition of the IFN signalling (Jak-Stat) pathway via expression of an eGFP reporter gene under the control of an IFN-stimulated response element (ISRE) containing MxA promoter. The format is functional. The following applies: 30 µM.
The target in assay [7] is T4, Tyrosyl-tRNA synthetase, putative (Trypanosoma cruzi (strain CL Brener)) (UniProt Q4DSP6).
T4 sequence (whole entry): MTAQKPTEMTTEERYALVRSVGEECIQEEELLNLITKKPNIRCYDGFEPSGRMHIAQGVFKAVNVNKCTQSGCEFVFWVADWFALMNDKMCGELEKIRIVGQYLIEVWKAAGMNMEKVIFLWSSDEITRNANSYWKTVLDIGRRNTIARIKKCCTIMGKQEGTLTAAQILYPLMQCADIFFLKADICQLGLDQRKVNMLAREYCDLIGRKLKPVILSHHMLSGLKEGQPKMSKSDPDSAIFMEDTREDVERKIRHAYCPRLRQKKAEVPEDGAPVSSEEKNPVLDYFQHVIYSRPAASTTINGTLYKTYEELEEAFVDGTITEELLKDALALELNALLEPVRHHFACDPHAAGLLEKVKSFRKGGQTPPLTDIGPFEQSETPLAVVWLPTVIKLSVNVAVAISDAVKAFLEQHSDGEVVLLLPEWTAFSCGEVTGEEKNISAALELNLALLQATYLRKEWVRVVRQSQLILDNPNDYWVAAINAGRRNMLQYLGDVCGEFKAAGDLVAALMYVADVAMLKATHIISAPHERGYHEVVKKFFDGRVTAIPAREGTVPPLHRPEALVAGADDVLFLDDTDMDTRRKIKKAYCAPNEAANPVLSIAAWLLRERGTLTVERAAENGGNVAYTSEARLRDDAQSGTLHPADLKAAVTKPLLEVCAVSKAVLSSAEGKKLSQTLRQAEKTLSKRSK
Nature of the assay: Trypanosoma cruzi tyrosyl tRNA synthetase (TcYRS) _High Tyrosine SOP. Also: in the data most compounds retested in dose-response had high values. It counts as functional. The following applies: 30 µM.

The target of assay [8] is T4, Tyrosyl-tRNA synthetase, putative (Trypanosoma cruzi (strain CL Brener)). Put plainly: Trypanosoma cruzi tyrosyl tRNA synthetase (TcYRS) SOP. It counts as functional. The note with it: 30 µM.
In assay [9] the target is Chromo domain-containing protein 1 (Saccharomyces cerevisiae (strain ATCC 204508 / S288c) (Baker's yeast)) (UniProt P32657). Nature of the assay: ScCHD-1 Enzyme Inhibition Assay. Also: in the data most compounds retested in dose-response had high values. The format is functional. The note with it: 30 µM.

Each structure is given as a SMILES string. For some assays here: Measured potencies and affinities stand elsewhere.

The results in this text go back to ChEMBL document CHEMBL3988442, “University of Dundee, Small-Polar-MMV Screening Library” (2021).

Chain of Sialic acid-binding Ig-like lectin 9 (Homo sapiens) (Q9Y336 whole entry): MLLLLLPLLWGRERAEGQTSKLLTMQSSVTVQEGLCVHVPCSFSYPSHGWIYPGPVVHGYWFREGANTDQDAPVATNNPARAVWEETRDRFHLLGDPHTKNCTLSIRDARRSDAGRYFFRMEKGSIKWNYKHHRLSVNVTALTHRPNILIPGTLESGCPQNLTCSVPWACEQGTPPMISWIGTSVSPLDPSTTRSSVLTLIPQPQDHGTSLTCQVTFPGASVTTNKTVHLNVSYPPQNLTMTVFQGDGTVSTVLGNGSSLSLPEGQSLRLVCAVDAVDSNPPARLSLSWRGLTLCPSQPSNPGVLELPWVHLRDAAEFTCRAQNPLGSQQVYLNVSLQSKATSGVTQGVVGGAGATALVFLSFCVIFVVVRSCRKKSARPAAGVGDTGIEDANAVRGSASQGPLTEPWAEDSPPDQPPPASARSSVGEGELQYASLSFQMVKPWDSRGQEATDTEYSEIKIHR
Chain of Chromo domain-containing protein 1 (Saccharomyces cerevisiae (strain ATCC 204508 / S288c) (Baker's yeast)) (P32657 whole entry, the tested form may be a part): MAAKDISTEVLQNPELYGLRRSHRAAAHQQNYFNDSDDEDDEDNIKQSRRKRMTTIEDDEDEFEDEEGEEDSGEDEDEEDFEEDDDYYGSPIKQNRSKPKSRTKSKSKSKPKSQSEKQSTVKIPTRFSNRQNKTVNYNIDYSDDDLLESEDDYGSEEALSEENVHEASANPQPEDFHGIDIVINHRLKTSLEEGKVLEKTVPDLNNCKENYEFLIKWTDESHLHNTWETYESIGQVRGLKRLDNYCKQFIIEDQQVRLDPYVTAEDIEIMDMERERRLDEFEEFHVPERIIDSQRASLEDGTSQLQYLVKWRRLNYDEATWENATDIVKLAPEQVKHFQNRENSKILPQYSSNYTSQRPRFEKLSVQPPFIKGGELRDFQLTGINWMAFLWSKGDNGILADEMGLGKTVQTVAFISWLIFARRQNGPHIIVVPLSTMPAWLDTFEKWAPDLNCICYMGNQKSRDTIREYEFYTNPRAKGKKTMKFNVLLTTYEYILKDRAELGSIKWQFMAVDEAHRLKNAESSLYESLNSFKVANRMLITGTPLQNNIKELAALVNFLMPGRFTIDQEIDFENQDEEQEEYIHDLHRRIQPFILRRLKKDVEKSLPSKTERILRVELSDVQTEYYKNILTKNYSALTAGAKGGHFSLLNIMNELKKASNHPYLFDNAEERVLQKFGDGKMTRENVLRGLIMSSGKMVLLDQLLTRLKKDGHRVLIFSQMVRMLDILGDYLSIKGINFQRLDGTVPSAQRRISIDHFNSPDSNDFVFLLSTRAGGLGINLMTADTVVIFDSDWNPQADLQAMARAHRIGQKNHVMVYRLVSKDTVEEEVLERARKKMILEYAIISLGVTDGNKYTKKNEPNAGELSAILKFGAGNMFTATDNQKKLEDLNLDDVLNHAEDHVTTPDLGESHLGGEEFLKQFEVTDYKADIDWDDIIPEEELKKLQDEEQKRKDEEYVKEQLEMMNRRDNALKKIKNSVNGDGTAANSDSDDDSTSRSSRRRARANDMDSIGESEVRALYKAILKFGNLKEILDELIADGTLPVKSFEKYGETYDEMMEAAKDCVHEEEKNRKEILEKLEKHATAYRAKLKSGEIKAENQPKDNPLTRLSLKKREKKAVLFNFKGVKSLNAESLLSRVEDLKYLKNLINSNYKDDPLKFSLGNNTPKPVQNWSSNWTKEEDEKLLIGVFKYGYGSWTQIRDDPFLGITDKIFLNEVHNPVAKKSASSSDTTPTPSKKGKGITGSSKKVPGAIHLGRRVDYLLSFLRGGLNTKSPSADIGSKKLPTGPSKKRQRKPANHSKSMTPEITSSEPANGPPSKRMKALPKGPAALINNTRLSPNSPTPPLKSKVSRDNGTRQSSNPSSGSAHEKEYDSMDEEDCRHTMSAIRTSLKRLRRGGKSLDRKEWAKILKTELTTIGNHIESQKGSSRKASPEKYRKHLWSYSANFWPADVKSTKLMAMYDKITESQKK
Chain of Protein translocase subunit SecA (Escherichia coli (strain K12)) (P10408 whole entry): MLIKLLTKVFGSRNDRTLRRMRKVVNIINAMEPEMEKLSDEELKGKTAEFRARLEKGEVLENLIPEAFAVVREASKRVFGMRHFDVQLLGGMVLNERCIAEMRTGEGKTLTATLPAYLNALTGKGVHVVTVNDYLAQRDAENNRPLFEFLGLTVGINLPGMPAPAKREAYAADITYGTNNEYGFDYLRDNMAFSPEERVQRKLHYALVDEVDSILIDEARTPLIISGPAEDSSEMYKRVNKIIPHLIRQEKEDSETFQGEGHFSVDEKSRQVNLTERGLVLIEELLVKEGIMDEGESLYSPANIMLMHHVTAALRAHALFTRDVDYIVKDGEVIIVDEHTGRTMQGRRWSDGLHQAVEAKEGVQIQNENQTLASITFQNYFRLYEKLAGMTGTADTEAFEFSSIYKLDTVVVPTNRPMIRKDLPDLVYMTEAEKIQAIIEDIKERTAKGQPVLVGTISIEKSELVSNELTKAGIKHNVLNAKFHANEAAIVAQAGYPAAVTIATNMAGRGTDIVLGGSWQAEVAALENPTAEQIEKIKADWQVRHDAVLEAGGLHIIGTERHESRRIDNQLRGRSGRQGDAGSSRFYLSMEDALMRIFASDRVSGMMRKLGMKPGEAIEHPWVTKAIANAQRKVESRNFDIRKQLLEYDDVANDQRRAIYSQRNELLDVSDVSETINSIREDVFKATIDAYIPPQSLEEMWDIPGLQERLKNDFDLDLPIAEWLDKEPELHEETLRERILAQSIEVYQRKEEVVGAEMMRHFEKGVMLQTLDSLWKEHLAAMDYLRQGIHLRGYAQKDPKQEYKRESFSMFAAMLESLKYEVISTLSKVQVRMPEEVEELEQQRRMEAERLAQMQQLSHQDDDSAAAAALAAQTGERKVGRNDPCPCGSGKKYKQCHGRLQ

For the compound `CNC(=O)CCc1cc(C)nc(C2CCCN2)n1` (stereo not given), the Percent Effect is -2.12% in [1]; -1.35% in [2]; 6.23% in assay [3]; 2.54% in assay [4]; -1.78% with Trypanosoma cruzi; 3.02% in [5]. Moreover, the Percent Effect is 5.62% in assay [6]; 13.2% in the assay filed under Homo sapiens; 3.23% in [7]; -3.9% in [8]; 6.64% in assay [9].
Consider `CN(Cc1ccco1)C[C@H]1OC[C@@H]2CCN(Cc3cccs3)C[C@@H]21`, for which the Percent Effect is 1.17% in assay [1]; -2.67% in assay [2]; 4.12% in [3]; 7.42% in [4]; -3.28% in the assay on Trypanosoma cruzi; -50.7% in assay [5]. The Percent Effect in assay [6] was -3.59%; in the assay listed under Homo sapiens it was -15.4%; in assay [7], -1.04%; in [8] it was -37.5%; in [9], -2.22%.
Regarding `CNC(=O)c1cccc(CNC(=O)C2CC(=O)N(CCN(C)C)C2)c1` (stereo not given), the Percent Effect in assay [1] was -5.39%; in [2] it was 5.33%; in assay [3], 4.48%; in assay [4], 0.817%; in the assay on Trypanosoma cruzi, -2.63%; in assay [5] it was -1.04%. Further, the Percent Effect in [6] was 12.2%; in the assay listed under Homo sapiens it was 14.1%; in assay [7], 3.83%; in [8], 6.17%; in [9], -3.88%.
For the compound `COc1ccc(OCCCN2CCOC(Cn3cccn3)C2)cc1` (stereo not given), the Percent Effect was -8.28% in assay [1]; 3.8% in assay [2]; 9.54% in assay [3]; 3.31% in assay [4]; -1.74% with Trypanosoma cruzi; 1.94% in assay [5]. The Percent Effect was 2.74% in assay [6]; 28.6% in the assay filed under Homo sapiens; 1.04% in assay [7]; 2.53% in [8]; -3.35% in [9].
As to `CCCOCC(=O)NC1CCc2nc(C)cn2C1` (stereo not given), the Percent Effect was -4.43% in assay [1]; 5.26% in assay [2]; 8.68% in assay [3]; 1.69% in assay [4]; -2.04% in the assay with Trypanosoma cruzi; -9.47% in assay [5]. Further, the Percent Effect in assay [6] is 17.2%; in the assay listed under Homo sapiens, 0.806%; in assay [7], 7.45%; in assay [8] it was 13%; in assay [9] it was -0.543%.
On to `Cc1nccn1-c1cc(CNC(=O)C(C)(C)C)ccn1`, for which the Percent Effect in assay [1] is -0.152%; in assay [2], 11%; in assay [3], 4.7%; in assay [4], 6.88%; with Trypanosoma cruzi, 0.588%; in assay [5], 34.1%. For the same compound, the Percent Effect was 18.1% in assay [6]; -3.27% in the assay filed under Homo sapiens; 2.15% in assay [7]; 17.5% in assay [8]; -6.75% in assay [9].
Consider `CCN(Cc1ccco1)C(=O)c1cc(OC)c2c(c1)OCCO2`, for which the Percent Effect is -1.97% in [1]; -2.63% in [2]; 6.68% in assay [3]; 5.11% in assay [4]; -0.487% with Trypanosoma cruzi; 3.55% in assay [5]. In addition, the Percent Effect in [6] is 9.88%; in the assay filed under Homo sapiens it was -7.24%; in assay [7] it was 0%; in assay [8] it was 2.6%; in assay [9], -1.38%.
For the compound `COc1ccc(S(=O)(=O)N2CCC(S(C)(=O)=O)CC2)cc1C`, the Percent Effect in assay [1] was -3.14%; in assay [2] it was 7.79%; in assay [3], 3.88%; in assay [4], 0.29%; with Trypanosoma cruzi, 4.04%; in assay [5] it was 1.94%. In addition, the Percent Effect in assay [6] was 4.7%; in the assay listed under Homo sapiens it was -5.43%; in [7] it was 3.17%; in assay [8] it was 11.5%; in assay [9] it was -6.76%.
Regarding `CCN(CC)C(=O)c1nnn(-c2ccc(C)cc2)c1C1CC1`, the Percent Effect in assay [1] is -2.41%; in [2], 13.5%; in assay [3] it was -1.1%; in [4], 9.18%; in the assay on Trypanosoma cruzi, 6.04%; in assay [5], 1.29%. The Percent Effect is -1.62% in assay [6]; 6.05% in the assay filed under Homo sapiens; 0% in [7]; 18.3% in assay [8]; -3.92% in assay [9].
For the compound `CN(C)S(=O)(=O)N1CCC2(COCc3cnc(-c4ccccc4)nc32)C1` (stereo not given), the Percent Effect in assay [1] is -3.52%; in assay [2] it was 13.3%; in [3], 1.46%; in assay [4], -2.12%; in the assay with Trypanosoma cruzi it was 4.44%; in [5] it was -1.25%. Also, the Percent Effect is 12.3% in assay [6]; 12.3% in the assay listed under Homo sapiens; -8.33% in assay [7]; 2.5% in assay [8]; -4.77% in assay [9].
